{
  "source": "PubChem BioAssay (NCATS)",
  "note": "Records with an inconclusive call do not appear. Calls of active or inactive are those of the source. The call rests on the fitted dose curve; in most records, active means well fitted inhibition curve with a large enough effect; inconclusive means small, poorly fitted or top-dose-only effect; inactive means flat fitted curve, though single readings scatter.",
  "data": [
    {"test_system": "CP262", "experiment": "qHTS profiling for inhibitors of Plasmodium falciparum proliferation (AID 504749);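 further: 0% = DMSO vehicle and full inhibition = artemisinin control; nearly all actives have a fitted effect of over 60% in size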", "details": "P. falciparum in erythrocytes, SYBR Green DNA, 72 h; series mostly up to 28.7 µM; activity, negative = inhibition: at the top concentration", "in_short": "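Parasite proliferation within erythrocytes, 72 h exposure. Endpoint: SYBR Green I fluorescence after overnight lysis at room temperature. Controls: 0.29 uM artemisinin, DMSO.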", "values": [
      {"smiles": "C#C[C@]1(O)CC[C@H]2[C@@H]3CCc4cc(OC)ccc4[C@H]3CC[C@@]21C", "activity, negative = inhibition": "0.729% (inactive)"},
      {"smiles": "CCCCNC(=O)NS(=O)(=O)c1ccc(N)cc1", "activity, negative = inhibition": "0% (inactive)"},
      {"smiles": "Nc1ccc(C(=O)NCC(=O)O)cc1", "activity, negative = inhibition": "6.28% [at 12.8 µM] (inactive)"},
      {"smiles": "OC1C(O)C(O)C(O)C(O)C1O", "note": "(stereo not given)", "activity, negative = inhibition": "7.29% (inactive)"},
      {"smiles": "O=S(=O)(O)c1ccc(O)cc1", "activity, negative = inhibition": "-1.83% (inactive)"},
      {"smiles": "COc1cc(C(=O)NCc2ccc(OCCN(C)C)cc2)cc(OC)c1OC", "activity, negative = inhibition": "0% [at 12.8 µM] (inactive)"},
      {"smiles": "COc1cc(C)nc(-n2nc(C)cc2OC)n1", "activity, negative = inhibition": "-4.88% [at 12.8 µM] (inactive)"},
      {"smiles": "CC(=O)Oc1ccc(C)cc1", "activity, negative = inhibition": "-0.166% (inactive)"},
      {"smiles": "CC(=O)NC(=O)c1ccccc1O", "activity, negative = inhibition": "3.09% (inactive)"},
      {"smiles": "FC(F)(F)C(F)(F)C(F)(F)C(F)(F)C(F)(F)C(F)(F)C(F)(F)C(F)(F)Br", "activity, negative = inhibition": "-2.67% (inactive)"},
      {"smiles": "c1ccc(-c2nc[nH]c2-c2ccccc2)cc1", "activity, negative = inhibition": "2.31% (inactive)"},
      {"smiles": "CCNC(=O)NCc1cccc(Cl)c1", "activity, negative = inhibition": "4.25% (inactive)"},
      {"smiles": "O=C(O)Cc1csc(-c2ccc(Cl)cc2)n1", "activity, negative = inhibition": "1.08% (inactive)"},
      {"smiles": "Nc1nc(-c2ccccc2)c(Br)c(=O)[nH]1", "activity, negative = inhibition": "2.7% (inactive)"},
      {"smiles": "O=c1[nH]c(=O)n([C@H]2C[C@H](O)[C@@H](CO)O2)cc1F", "activity, negative = inhibition": "-13.2% (inactive)"},
      {"smiles": "CC(=O)Nc1ncc([N+](=O)[O-])s1", "activity, negative = inhibition": "-3.7% (inactive)"},
      {"smiles": "Cc1cccc(C)c1NC(=O)CN1CCCCCC1", "activity, negative = inhibition": "-24.1% (inactive)"},
      {"smiles": "CC[C@H](c1ccc(O)cc1)[C@@H](CC)c1ccc(O)cc1", "activity, negative = inhibition": "0% [at 12.8 µM] (inactive)"},
      {"smiles": "Cc1c(-c2ccccc2)oc2c(C(=O)OCCN3CCCCC3)cccc2c1=O", "activity, negative = inhibition": "0.965% [at 12.8 µM] (inactive)"},
      {"smiles": "CCCCCCCCCCCCCCCCO", "activity, negative = inhibition": "0.811% (inactive)"},
      {"smiles": "Oc1ccccc1C=NCc1ccccc1", "activity, negative = inhibition": "15.3% (inactive)"},
      {"smiles": "CCN(CC)CCNC(=O)COc1ccc(OC)cc1", "activity, negative = inhibition": "0% (inactive)"},
      {"smiles": "COc1cc(N)c(Cl)cc1C(=O)NC1CCN(Cc2ccccc2)CC1", "activity, negative = inhibition": "0% [at 12.8 µM] (inactive)"},
      {"smiles": "Cc1cc(NS(=O)(=O)c2ccc(N)cc2)nc(C)n1", "activity, negative = inhibition": "3.72% (inactive)"},
      {"smiles": "CC(=O)OC[C@H]1O[C@@H](n2ncc(=O)[nH]c2=O)[C@H](OC(C)=O)[C@@H]1OC(C)=O", "activity, negative = inhibition": "3.44% (inactive)"},
      {"smiles": "CCOc1ccccc1OCCN[C@H](C)Cc1ccc(OC)c(S(N)(=O)=O)c1", "activity, negative = inhibition": "-19.6% (inactive)"},
      {"smiles": "O=C(NCCc1c[nH]c2ccccc12)c1cccnc1", "activity, negative = inhibition": "36.8% (inactive)"},
      {"smiles": "Cc1ccccc1OCC(O)CO", "note": "(stereo not given)", "activity, negative = inhibition": "0% (inactive)"},
      {"smiles": "Cc1cc(C)cc(OCC2CNC(=O)O2)c1", "note": "(stereo not given)", "activity, negative = inhibition": "0% (inactive)"},
      {"smiles": "CCOc1cc(OCC)c(C(=O)CCC(=O)O)cc1OCC", "activity, negative = inhibition": "0.136% (inactive)"},
      {"smiles": "N#CCC(=O)NN", "activity, negative = inhibition": "-0.356% (inactive)"},
      {"smiles": "O=C(O)C(Cc1cc(I)c(O)c(I)c1)c1ccccc1", "note": "(stereo not given)", "activity, negative = inhibition": "9.22% (inactive)"},
      {"smiles": "CCCCCCCC/C=C\\CCCCCCCCN", "activity, negative = inhibition": "4.44% (inactive)"},
      {"smiles": "CC1=C(C(=O)O)N2C(=O)[C@@H](NC(=O)[C@H](N)c3ccccc3)[C@H]2SC1", "activity, negative = inhibition": "-1.38% (inactive)"},
      {"smiles": "CCN(CC)CCNc1ccc(CO)c2sc3ccccc3c(=O)c12", "activity, negative = inhibition": "0% (inactive)"},
      {"smiles": "Cl/C(=C\\n1cncn1)c1ccc(Cl)cc1Cl", "activity, negative = inhibition": "7.95% (inactive)"},
      {"smiles": "CCCCCCCCCCCCCCCC(=O)O", "activity, negative = inhibition": "-1.35% (inactive)"},
      {"smiles": "CC(C)CCCC(C)N", "note": "(stereo not given)", "activity, negative = inhibition": "0% (inactive)"},
      {"smiles": "CCOC(=O)c1ccc(N)cc1", "activity, negative = inhibition": "9.76% [at 12.8 µM] (inactive)"},
      {"smiles": "Cc1c[nH]c2ccccc12", "activity, negative = inhibition": "4.68% (inactive)"}
    ]}
  ]
}
